Assay results published in ChEMBL document CHEMBL3988442, “University of Dundee, Small-Polar-MMV Screening Library” (2021).
For some assays here: Entries with a potency or affinity are not part of this list.

What was measured:
Set-up in all cases: scale not given: direction of the effect not stated beside the values
[1] = biological target: Protein translocase subunit SecA (Escherichia coli (strain K12)) (UniProt P10408); assay: Assay to Identify E. coli SecA ATPase Inhibitors; assay type: functional; details: 30 µM
[2] = biological target: T1, Ubiquitin-activating enzyme e1, putative (Leishmania donovani (strain BPK282A1)) (UniProt E9BSI1); assay: Leishmania donovani Ubiquitin Activating Enzyme (LdE1); assay type: functional; details: 30 µM
T1 sequence (whole entry): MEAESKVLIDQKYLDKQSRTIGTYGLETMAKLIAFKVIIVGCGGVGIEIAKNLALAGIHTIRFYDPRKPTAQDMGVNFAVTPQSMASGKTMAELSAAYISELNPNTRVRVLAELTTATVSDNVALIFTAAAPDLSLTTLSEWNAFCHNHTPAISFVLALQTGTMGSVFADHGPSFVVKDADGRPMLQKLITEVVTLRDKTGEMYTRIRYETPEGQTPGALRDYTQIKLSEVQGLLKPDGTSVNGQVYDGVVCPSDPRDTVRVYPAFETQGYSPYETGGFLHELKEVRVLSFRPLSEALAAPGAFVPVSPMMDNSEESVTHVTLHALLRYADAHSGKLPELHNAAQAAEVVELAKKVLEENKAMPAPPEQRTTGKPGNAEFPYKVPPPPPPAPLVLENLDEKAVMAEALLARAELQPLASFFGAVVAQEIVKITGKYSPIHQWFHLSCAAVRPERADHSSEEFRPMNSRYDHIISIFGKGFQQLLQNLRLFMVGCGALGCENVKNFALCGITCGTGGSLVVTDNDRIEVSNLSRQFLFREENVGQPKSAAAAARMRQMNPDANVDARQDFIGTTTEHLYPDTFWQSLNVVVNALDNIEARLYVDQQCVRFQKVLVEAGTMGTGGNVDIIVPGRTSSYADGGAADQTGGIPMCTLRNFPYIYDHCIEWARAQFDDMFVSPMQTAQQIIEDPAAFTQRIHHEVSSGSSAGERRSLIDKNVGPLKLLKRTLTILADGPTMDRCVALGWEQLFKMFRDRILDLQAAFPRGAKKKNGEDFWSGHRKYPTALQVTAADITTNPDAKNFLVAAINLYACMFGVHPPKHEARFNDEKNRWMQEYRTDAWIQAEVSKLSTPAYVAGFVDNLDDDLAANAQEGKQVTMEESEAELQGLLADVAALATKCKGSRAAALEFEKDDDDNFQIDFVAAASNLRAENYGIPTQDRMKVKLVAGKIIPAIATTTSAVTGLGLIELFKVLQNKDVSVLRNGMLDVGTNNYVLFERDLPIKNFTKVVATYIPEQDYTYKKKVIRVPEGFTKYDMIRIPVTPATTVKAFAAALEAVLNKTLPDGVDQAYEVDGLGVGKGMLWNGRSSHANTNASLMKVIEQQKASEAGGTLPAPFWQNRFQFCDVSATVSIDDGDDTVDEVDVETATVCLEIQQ

[3] = biological target: AMP-activated protein kinase, AMPK (Homo sapiens) (UniProt P54646+O43741+P54619+Q9UGJ0+Q9Y478+Q13131+Q9UGI9); assay: AMP-dependent Kinase enzyme assay. An in vitro enzyme assay that detects ADP turnover that is directly proportional to AMPK activity. This uses naive AMPK that is activated during the assay with MK-8722; assay type: functional; details: 30 µM
[4] = biological target: Sialic acid-binding Ig-like lectin 9 (Homo sapiens) (UniProt Q9Y336); assay: Hs-Siglec9 ALPHAscreen SOP 20170721; details: 10 µM
Trypanosoma cruzi = assay: Trypanosoma cruzi phosphomannomutase and mannose-1-phosphate guanylyltransferase assay; assay type: functional; details: 10 µM
[5] = biological target: T2, Arginase-2, mitochondrial (Homo sapiens) (UniProt P78540); assay: in vitro enzyme assay to detect the production of urea directly proportional to the activity of Arginase II; assay type: functional; details: 33.3 µM; further: in the data most compounds retested in dose-response had high values
T2 sequence (whole entry): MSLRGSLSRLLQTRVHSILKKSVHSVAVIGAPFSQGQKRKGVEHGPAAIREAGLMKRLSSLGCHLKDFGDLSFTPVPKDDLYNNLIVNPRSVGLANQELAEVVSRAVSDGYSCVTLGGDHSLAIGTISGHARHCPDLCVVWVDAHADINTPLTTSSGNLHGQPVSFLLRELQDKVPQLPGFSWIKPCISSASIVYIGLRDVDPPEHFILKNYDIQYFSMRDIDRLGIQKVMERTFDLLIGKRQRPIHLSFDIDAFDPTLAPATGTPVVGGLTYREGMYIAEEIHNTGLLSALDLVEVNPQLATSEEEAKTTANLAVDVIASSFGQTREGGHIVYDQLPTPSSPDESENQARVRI

[6] = biological target: T3, Proteasome subunit beta (Trypanosoma cruzi) (UniProt O96673); assay: Trypanosoma cruzi proteasome chymotrypsin-like activity (TcProtChymo) assay.; further: in the data most compounds retested in dose-response had high values; assay type: functional; details: 9.37 µM
T3 sequence (whole entry): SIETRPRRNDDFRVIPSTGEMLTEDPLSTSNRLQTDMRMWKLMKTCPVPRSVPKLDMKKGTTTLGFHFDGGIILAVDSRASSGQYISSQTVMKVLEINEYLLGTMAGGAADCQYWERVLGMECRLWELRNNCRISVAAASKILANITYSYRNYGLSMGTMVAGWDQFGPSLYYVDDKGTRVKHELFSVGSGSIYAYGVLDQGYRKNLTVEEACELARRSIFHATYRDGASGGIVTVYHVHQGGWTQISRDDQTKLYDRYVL

Homo sapiens = organism: Homo sapiens; assay: To identify inhibition of the IFN signalling (Jak-Stat) pathway via expression of an eGFP reporter gene under the control of an IFN-stimulated response element (ISRE) containing MxA promoter.; assay type: functional; details: 30 µM
[7] = biological target: T4, Tyrosyl-tRNA synthetase, putative (Trypanosoma cruzi (strain CL Brener)) (UniProt Q4DSP6); assay: Trypanosoma cruzi tyrosyl tRNA synthetase (TcYRS) _High Tyrosine SOP; assay type: functional; details: 30 µM; further: in the data most compounds retested in dose-response had high values
T4 sequence (whole entry): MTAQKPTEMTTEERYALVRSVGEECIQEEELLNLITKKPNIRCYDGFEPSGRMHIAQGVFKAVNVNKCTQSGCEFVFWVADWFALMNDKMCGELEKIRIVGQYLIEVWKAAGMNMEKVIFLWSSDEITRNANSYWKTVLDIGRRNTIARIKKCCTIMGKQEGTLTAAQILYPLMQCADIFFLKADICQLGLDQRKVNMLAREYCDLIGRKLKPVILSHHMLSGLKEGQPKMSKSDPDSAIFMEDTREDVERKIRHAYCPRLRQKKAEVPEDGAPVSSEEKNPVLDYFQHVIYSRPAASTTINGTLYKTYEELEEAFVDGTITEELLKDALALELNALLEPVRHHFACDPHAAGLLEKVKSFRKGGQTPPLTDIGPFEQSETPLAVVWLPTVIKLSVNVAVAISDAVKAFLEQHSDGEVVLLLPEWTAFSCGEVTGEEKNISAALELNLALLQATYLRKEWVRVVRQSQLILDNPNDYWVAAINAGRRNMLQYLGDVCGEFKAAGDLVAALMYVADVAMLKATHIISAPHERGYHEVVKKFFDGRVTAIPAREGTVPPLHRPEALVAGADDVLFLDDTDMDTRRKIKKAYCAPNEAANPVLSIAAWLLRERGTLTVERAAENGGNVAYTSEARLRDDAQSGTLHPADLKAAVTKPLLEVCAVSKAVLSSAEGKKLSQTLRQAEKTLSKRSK

[8] = biological target: T4, Tyrosyl-tRNA synthetase, putative (Trypanosoma cruzi (strain CL Brener)); assay: Trypanosoma cruzi tyrosyl tRNA synthetase (TcYRS) SOP; assay type: functional; details: 30 µM
[9] = biological target: Chromo domain-containing protein 1 (Saccharomyces cerevisiae (strain ATCC 204508 / S288c) (Baker's yeast)) (UniProt P32657); assay: ScCHD-1 Enzyme Inhibition Assay; assay type: functional; details: 30 µM; further: in the data most compounds retested in dose-response had high values
Chromo domain-containing protein 1 (Saccharomyces cerevisiae (strain ATCC 204508 / S288c) (Baker's yeast)), sequence (P32657 whole entry, the tested form may be a part): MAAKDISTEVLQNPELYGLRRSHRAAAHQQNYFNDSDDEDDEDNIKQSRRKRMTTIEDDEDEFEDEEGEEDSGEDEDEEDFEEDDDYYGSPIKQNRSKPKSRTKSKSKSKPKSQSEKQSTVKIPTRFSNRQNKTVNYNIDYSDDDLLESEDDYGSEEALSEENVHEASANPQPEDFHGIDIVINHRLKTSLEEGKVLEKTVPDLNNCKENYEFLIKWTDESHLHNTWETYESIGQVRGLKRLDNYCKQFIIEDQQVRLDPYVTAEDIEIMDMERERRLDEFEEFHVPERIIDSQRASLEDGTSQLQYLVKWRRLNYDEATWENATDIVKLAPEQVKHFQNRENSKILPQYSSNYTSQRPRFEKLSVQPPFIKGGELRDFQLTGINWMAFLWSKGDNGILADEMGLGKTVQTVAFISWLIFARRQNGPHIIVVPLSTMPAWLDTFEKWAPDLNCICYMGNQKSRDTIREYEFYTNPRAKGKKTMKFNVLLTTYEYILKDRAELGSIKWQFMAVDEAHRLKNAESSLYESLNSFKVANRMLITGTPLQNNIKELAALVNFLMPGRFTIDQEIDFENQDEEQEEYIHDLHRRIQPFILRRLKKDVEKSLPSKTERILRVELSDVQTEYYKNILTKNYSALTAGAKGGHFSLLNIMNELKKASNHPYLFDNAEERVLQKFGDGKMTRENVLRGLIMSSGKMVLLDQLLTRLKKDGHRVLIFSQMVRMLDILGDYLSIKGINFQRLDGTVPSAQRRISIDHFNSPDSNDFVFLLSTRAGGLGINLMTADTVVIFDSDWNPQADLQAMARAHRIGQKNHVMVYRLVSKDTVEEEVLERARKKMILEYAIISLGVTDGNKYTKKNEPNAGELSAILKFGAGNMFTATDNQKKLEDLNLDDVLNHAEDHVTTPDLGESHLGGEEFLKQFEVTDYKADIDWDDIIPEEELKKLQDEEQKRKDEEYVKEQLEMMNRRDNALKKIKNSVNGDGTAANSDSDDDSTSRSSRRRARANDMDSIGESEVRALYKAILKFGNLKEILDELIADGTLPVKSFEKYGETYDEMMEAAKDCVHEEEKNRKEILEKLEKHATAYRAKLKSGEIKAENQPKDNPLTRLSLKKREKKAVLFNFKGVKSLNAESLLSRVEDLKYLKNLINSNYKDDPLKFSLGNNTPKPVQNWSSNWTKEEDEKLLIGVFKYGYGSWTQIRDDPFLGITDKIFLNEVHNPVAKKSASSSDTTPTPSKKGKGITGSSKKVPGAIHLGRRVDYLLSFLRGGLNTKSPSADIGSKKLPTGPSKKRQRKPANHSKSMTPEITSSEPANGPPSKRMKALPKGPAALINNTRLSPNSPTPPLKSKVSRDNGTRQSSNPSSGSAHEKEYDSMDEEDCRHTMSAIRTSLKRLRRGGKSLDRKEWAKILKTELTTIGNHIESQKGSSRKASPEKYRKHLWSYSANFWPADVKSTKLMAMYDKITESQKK

Protein translocase subunit SecA (Escherichia coli (strain K12)), sequence (P10408 whole entry): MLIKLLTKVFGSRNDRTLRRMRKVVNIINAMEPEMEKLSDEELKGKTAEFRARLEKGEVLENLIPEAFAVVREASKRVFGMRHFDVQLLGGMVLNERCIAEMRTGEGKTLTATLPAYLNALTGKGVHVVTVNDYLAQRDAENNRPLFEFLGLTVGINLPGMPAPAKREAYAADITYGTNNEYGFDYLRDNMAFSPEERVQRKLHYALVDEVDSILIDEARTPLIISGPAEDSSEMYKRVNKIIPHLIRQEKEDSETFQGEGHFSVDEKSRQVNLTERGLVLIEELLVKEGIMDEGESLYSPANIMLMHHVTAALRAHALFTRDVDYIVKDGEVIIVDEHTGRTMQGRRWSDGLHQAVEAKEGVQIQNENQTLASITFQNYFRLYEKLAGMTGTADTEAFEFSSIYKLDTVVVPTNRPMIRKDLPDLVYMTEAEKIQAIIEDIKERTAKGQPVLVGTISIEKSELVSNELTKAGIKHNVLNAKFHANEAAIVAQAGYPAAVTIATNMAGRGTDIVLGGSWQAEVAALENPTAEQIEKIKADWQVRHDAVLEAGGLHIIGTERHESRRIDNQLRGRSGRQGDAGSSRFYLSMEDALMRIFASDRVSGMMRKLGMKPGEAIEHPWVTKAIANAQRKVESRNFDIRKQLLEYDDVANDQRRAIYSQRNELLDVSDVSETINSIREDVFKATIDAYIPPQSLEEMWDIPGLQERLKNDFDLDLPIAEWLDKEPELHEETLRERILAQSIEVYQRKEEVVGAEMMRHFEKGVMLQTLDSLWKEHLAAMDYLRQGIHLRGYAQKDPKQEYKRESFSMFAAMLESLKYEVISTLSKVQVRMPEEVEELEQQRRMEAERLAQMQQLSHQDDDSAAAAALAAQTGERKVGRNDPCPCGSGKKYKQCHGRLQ
Sialic acid-binding Ig-like lectin 9 (Homo sapiens), sequence (Q9Y336 whole entry): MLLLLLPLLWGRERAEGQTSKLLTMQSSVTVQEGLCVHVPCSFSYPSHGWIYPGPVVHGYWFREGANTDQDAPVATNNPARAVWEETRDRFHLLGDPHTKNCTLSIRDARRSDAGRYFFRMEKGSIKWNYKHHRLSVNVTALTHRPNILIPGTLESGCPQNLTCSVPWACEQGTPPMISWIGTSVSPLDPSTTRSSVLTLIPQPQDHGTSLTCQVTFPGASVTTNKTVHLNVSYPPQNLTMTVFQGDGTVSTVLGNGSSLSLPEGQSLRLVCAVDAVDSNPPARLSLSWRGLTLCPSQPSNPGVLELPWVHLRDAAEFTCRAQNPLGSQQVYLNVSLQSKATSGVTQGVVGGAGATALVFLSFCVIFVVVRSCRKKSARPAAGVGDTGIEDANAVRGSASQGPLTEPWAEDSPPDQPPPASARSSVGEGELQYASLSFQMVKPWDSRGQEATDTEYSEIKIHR

Row | Structure (SMILES) | Percent Effect [1] | Percent Effect [2] | Percent Effect [3] | Percent Effect [4] | Percent Effect (Trypanosoma cruzi) | Percent Effect [5] | Percent Effect [6] | Percent Effect (Homo sapiens) | Percent Effect [7] | Percent Effect [8] | Percent Effect [9]
1 | Cc1noc([C@@]23CCO[C@@H]2CCN(C(=O)c2sccc2C)C3)n1 | -3.07% | 5.33% | 2.33% | -2.88% | 2.12% | -46.1% | 0.513% | 1.48% | 1.04% | 0% | 1.44%
2 | CC(C)N1CCC(NCc2cccnc2N(C)C)CC1 | -6.06% | 5.33% | -3.18% | 0.114% | 0.487% | 2.6% | 7.15% | 0.898% | -0.546% | 8.64% | -4.8%
3 | Cc1nc(C)n(CC2CN(CCc3ccncc3)CCO2)n1 (configuration not stated) | -1.44% | 5.48% | 1.35% | 6.79% | 0.979% | 3.64% | 10.3% | 16.9% | 4.3% | 10% | -5.67%
4 | O=C1CC[C@H]2[C@H](CCN2C(=O)C2CCOCC2)N1Cc1ccncc1 | -2.75% | 22.7% | -7.93% | 0.426% | 2.95% | -3.35% | 17.7% | -2.05% | 6.35% | 15.4% | -9.4%
5 | Cc1nnc(CN2CCN(CC(O)c3cccc(F)c3)CC2)n1C (configuration not stated) | -3.94% | 15.6% | -3.28% | 3.58% | 2.64% | 0.632% | 8.33% | 14% | 3.81% | 11.8% | -20.7%
6 | CCCS(=O)(=O)NCc1cccnc1OCC | 0.771% | 2.6% | -1.14% | 3.55% | 1.28% | -5.52% | 6.32% | 13.3% | 1.07% | -1.24% | -7.12%
7 | COCc1ccc(CNC(=O)C2=NN(c3ccccc3)C(=O)CN2)cc1 | -0.976% | 5.41% | 6.06% | -1.63% | -9.09% | 1.24% | 14% | 53.6% | 3.23% | 13.6% | -4.43%
8 | CC(Cn1cccn1)NC(=O)Nc1ccc(N(C)C)nc1 (configuration not stated) | -4.33% | 1.39% | -12.7% | -12% | -7.09% | 0.883% | 22.3% | 10.8% | 1.05% | -2.56% | -1.82%
9 | CNc1cc2c(nn1)CCN(C(=O)c1cccc3c1OCO3)C2 | -5.03% | 5.2% | -9.97% | 7.76% | 3.75% | 2.49% | -5.07% | -5.98% | 4.85% | 7.32% | -2.55%
10 | c1ccc(N2CCCC3(COCCN(c4nccs4)C3)C2)nc1 (configuration not stated) | 0.192% | 0% | -5.45% | 16.4% | 11.7% | 0.399% | 16% | 31.6% | 16.7% | 23.5% | 10.7%
11 | CN(Cc1cn2c(n1)CN(c1ncc(F)cn1)CC2)Cc1ccco1 | -3.08% | 13.3% | -4.28% | -1.26% | 0.197% | 4.89% | 20.7% | 1.67% | 9.57% | 21.8% | -5.99%
12 | O=C(Nc1nccs1)N1CCCC(N2CCNC2=O)C1 (configuration not stated) | -3.07% | 11% | 7.04% | 15.8% | 0.196% | 17.3% | 21.1% | 2.14% | 4.3% | 22.5% | -6.39%
13 | Cc1cnn(C2CCCN(C(=O)CCc3nccs3)C2)c1 (configuration not stated) | -2.71% | 16.2% | -1.11% | 0.709% | -8.4% | 1.2% | 17.3% | 16.1% | 2.46% | 3.7% | -3.34%
14 | CCn1cc(CN2CCCN(C(=O)CCc3ccncc3)CC2)cn1 | -3.49% | 26% | -14.6% | 4.57% | 1.87% | -0.712% | 5.91% | 23.6% | 8.74% | 14.6% | -7.66%
15 | CCCc1noc(CCC(=O)N2CCCC2c2ccsc2)n1 (configuration not stated) | -3.59% | -55.7% | 0.791% | 6.07% | 1.6% | -2.28% | -0.409% | -2.86% | -2.46% | -1.27% | -4.16%
16 | CCN(CC)S(=O)(=O)N1CCCC(c2ccc(C(=O)O)cc2)C1 (configuration not stated) | -1.63% | -2.7% | 0.184% | 8.84% | -4.44% | -4.76% | 0.69% | -0.683% | 2.65% | 0% | -0.737%
17 | Cc1noc(Cl)c1CC(=O)N1CCCC(n2cccn2)C1 (configuration not stated) | -7.2% | 15.8% | -1.76% | 0.841% | -0.0934% | -3.96% | 0.592% | -4.99% | 10.3% | 16.1% | 1.45%
18 | CNc1nc(CNC(=O)Nc2cccc(F)c2C)cs1 | -0.623% | -2.63% | -1.93% | 5.4% | -1.32% | 1.15% | 5.18% | 8.24% | 1.47% | -2.44% | 5.82%
19 | Cc1ccc(OCC(=O)NCc2ccccc2F)nc1 | -2.7% | 19.2% | -0.689% | 12.5% | 4.56% | -2.4% | 8.13% | 13.8% | 7.29% | 13.6% | -4.08%
20 | CC(C(=O)NCc1ccc(-n2cncn2)nc1)n1ccnc1 (configuration not stated) | -3.77% | 2.6% | 0.227% | 15% | 2.25% | 1.05% | -1.21% | -15.5% | 2.86% | 2.35% | -8.54%
21 | CC(Cn1ccnc1)NC(=O)NCCc1ccccn1 (configuration not stated) | -1.01% | 21.1% | -0.947% | -4.27% | 1.69% | -2.3% | 21.2% | 6.74% | 5.39% | 21.9% | -8.97%
22 | COCc1nc(CN2CCC3(CCCO3)CCC2=O)no1 (configuration not stated) | -7.29% | 5.33% | -4.46% | 6.25% | 7.3% | -2.6% | 12% | 10.4% | 6.01% | 3.7% | -5.51%
